For 25 molecules, inhibition results are on record in PubChem BioAssay AID602438 (Sanford-Burnham Center for Chemical Genomics, 2012).

Structures are written as SMILES. The campaign covered roughly 360,000 compounds. About 3,100 (0.86%) were called active. For the sample, actives were picked, then their nearest neighbours and some compounds at random. Unmarked numbers belong to inactive results.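 Rule for the calls: active = inhibition or corrected inhibition above about 18%, plus a signal ratio from 0.5 to 1.5 (limit read from the data, passing the limit was not always enough); inactive = the rest.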

This test deals with Neuropilin-1 (Homo sapiens) (UniProt O14786). Nature of the test: NRP-1/CendR peptide interaction modulators – biochemical, fluorescence polarization, uHTS, primary screen (AID 602438). Particulars: FAM-RPARPAR peptide binding to NRP-1, fluorescence polarization; at 25 µM; active compounds read high.
Neuropilin-1 (Homo sapiens), sequence (O14786 whole entry, looked up): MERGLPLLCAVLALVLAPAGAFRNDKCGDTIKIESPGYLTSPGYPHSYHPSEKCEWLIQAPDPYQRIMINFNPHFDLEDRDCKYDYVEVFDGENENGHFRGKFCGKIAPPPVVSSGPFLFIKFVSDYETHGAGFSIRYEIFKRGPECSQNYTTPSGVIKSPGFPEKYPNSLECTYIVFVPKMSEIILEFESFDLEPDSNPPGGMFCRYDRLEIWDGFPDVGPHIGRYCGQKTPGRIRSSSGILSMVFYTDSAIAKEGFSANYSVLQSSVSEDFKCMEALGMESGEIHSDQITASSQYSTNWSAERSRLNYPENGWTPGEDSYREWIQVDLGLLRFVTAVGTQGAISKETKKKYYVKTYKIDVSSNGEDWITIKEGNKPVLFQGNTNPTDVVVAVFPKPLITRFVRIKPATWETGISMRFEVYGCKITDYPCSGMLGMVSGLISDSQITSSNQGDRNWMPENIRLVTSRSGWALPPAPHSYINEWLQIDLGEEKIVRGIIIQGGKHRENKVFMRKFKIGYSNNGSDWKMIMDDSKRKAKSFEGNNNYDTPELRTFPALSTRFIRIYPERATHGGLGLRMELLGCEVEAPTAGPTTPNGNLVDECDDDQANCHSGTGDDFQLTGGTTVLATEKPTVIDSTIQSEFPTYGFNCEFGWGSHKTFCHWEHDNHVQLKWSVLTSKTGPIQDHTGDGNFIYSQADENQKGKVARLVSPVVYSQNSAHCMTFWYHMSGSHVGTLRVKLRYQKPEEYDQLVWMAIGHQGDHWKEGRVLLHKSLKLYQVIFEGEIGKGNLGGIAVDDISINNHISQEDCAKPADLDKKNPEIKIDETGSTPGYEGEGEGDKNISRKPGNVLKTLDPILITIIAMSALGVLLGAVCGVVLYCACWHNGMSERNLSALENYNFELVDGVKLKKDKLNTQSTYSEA
The inhibition is the drop in the measured response relative to a control, in per cent. In the case of `Cc1ccc(Cn2nnnc2CN2CCC(n3nnc4ccccc43)CC2)cc1`, the inhibition is 25.7% (active).

Take `NCCc1c[nH]c2ccc(O)cc12`: the inhibition is 10.4%.

In the case of `Cc1ccc(S(=O)(=O)N(C)c2ccc(C(=O)NCC3(N(C)C)CCCCC3)cc2)cc1`, the inhibition is -2%.

On to `CN(C)P(=S)(Nc1ccccc1)C(Cl)(Cl)Cl` (stereo not given), for which the inhibition is 7.8%.

Turning to `COC(=O)C1=C(c2ccc3ccccc3c2)C[C@@H]2CC[C@H]1N2C(=O)NCCO`, the inhibition is -3.3%.

Consider `COC(=O)[C@@H]1C(OC(=O)c2ccccc2)CC2CCC1N2C` (stereo not given in full), for which the inhibition is -1.6%.

Consider `CCCCCCN=C(CC)c1c(O)n(CCCC)c(=O)[nH]c1=O`, for which the inhibition was -5.7%.

In the case of `CN1CCN(C(=O)COc2ccc(C(C)(C)C)cc2Br)CC1`, the inhibition was 10%.

For the molecule `CCC(C)(O)C(=O)OC1C(=O)OC2CC3C(C)=CC(=O)C(O)C3(C)C3C4(O)OCC23C1C(C)C4O` (stereo not given), the inhibition is 9.9%.

With `CCN1c2nc3c(C)cccn3c(=O)c2CC2(C(=O)N(C)C(=O)N(C)C2=O)C1C` (stereo not given), the inhibition was 10.7%.

For the molecule `CCCCCn1c(=O)c(C(=O)Nc2c(C)n(C)n(-c3ccccc3)c2=O)c(O)c2ccccc21`, the inhibition is 3.5%.

For the molecule `COC(=O)C1=C(c2ccccc2)C[C@@H]2CC[C@H]1N2C(=O)N1CCCCC1`, the inhibition is 32.5% (active).

As to `CCOC(=O)[C@]12Cc3ccccc3[C@H]1N(C1CCCCC1)C(=O)c1cc(OC)ccc12`, the inhibition was 2.7%.

`O=c1[nH]c2ccccc2n1C1CCN(C(c2ccnc3ccccc23)c2nnnn2Cc2ccccc2)CC1` (stereo not given): the inhibition is 6.4%.

Consider `COc1ccccc1C1=NCc2nnc(CSC)n2-c2ccc(Cl)cc21`, for which the inhibition was 10.2%.

`CC(C)c1ccc(OCC(=O)N2CCN(C)CC2)c(Br)c1`: the inhibition was 13.4%.

`COC(=O)C1=C(c2cccc(OCc3ccccc3)c2)C[C@@H]2CC[C@H]1N2C(=O)NNCc1ccccc1`: the inhibition is 8.8%.

Regarding `O=c1[nH]c2ccccc2n1C1CCN(C(c2ccccc2)c2nnnn2Cc2ccccc2)CC1` (stereo not given), the inhibition is 11.2%.

As for `Cc1ccc(OC(=O)N(C)C[C@@H]2OCc3cnnn3CCCC(=O)N([C@H](C)CO)C[C@@H]2C)cc1`, the inhibition was 9.5%.

`COC(=O)C1=C(c2cc3ccccc3s2)C[C@@H]2CC[C@H]1N2C(=O)NCCO`: the inhibition is -10.5%.

For the molecule `COC(=O)C1=C(c2ccc(C(C)=O)cc2)C[C@@H]2CC[C@H]1N2C(=O)NCCNC(C)=O`, the inhibition is 34.8% (active).

In the case of `CC(C)c1ccc(OCC(=O)N2CCCN(C)CC2)cc1`, the inhibition is 28.1% (active).

Take `CC(=O)c1c(O)n(C2CCCCCC2)c(=O)[nH]c1=O`: the inhibition is -12.9%.

Take `CCC(=NCCc1ccccc1)c1c(O)n(C2CCCCC2)c(=O)[nH]c1=O`: the inhibition is 24% (active).

For the molecule `COC(=O)C1=C(c2ccccc2)C[C@@H]2CC[C@H]1N2C(=O)NCc1ccco1`, the inhibition was -16.6%.
